High-throughput results deposited in PubChem by National Center for Advancing Translational Sciences (NCATS).
Shown are actives, neighbours in structure and some others; about 19% of the full set was active somewhere.
IL-1B inflam inh: inflammasome signaling inhibition, IL-1 beta readout; AID 743279; activity change, % at 57.5 µM; THP-1 LPS/ATP IL-1B secretion, AlphaLISA, 16 h; stronger effect = lower value; 4.7% of 360,000 active; in the data active = activity change below about -50%; inconclusive = mostly about -30% to -49%
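THP-1 cells pretreated 1 hr with compounds (up to 57.5 uM final), then stimulated with LPS (250 ng/mL final) plus ATP (1.25 mM final); secreted IL-1B measured by AlphaLISA after 16 hr, decreased signal indicating inhibition.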
TDP1 cell CPT: DT40-hTDP1 cell growth loss with CPT; chicken DT40 Tdp1-/-;hTDP1 cells + 20 nM CPT, ATP luminescence, 48 h; Potency, µM (series often up to 46.2 µM), hits mostly inhibitors; 12% of 420,000 active; also: nearly all actives have a fitted effect of over 55% in size
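Cell growth measured by CellTiter-Glo luminescence after a minimum 48 h, 37 C compound exposure with 20 nM CPT in Tdp1-knockout DT40 cells stably expressing hTDP1, seeded 400/well; qHTS titration format.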
BCR signal inh: blocks chronic active B-cell receptor signaling. 0.05% of 340,000 active. ABC-DLBCL IkBa-CBG/CBR reporter, luminescence ratio, 4 h. Potency, µM (top dose mostly 46.1 µM), hits mostly inhibitors; active = well fitted inhibition curve with a large enough effect in the signal ratio, with a control signal flat, not every such curve was filed as active; inconclusive = small, poorly fitted or top-dose-only effect, or effect the other way, or a change in a side signal; the % refers to the signal ratio
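Cell line TMD8 (human ABC DLBCL), stably expressing tet-inducible CBG68-IkBa fusion and CBR; IMDM/0.5% FBS; cpd up to 46 uM; dox induction, 4 h, 37C/5% CO2; dual luminescence; green/red ratio; MG132 control.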
SW480 rerep: DNA re-replication induction in SW480 cells; 1.8% of 340,000 active; Potency, µM (titrated, usually from 46.1 µM), usual class: activators; SW480 DNA re-replication, Hoechst DNA content imaging, 48 h; also: nearly all actives have a fitted effect of over 55% in size
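Image-based read-out: total Hoechst fluorescence of nuclei (405 nm excitation, 500-530 nm emission), with hits raising the fraction of high-intensity nuclei. SW480 colon cells incubated 48 hr with compounds at 37 C.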
TDP1 cell noCPT: qHTS for Inhibitors of human tyrosyl-DNA phosphodiesterase 1 (TDP1): qHTS in cells in absence of CPT; DT40 Tdp1-/- hTDP1 cells, no CPT, ATP luminescence, 48 h; Potency, µM (top dose mostly 46.2 µM), most hits filed as inhibitors; 15% of 420,000 active; AID 686978, 2013; also: nearly all actives have a fitted effect of over 55% in size
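Readout: luminescence from CellTiter-Glo after 30 min in the dark at RT. Cells: DT40 Tdp1-/- with stable hTDP1, 400/well. Exposure: compounds alone, ≥48 hr, 37 °C.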
MCF10A rereplic: inducers of DNA re-replication in MCF 10A breast cells. 2.9% of 350,000 active. MCF 10A DNA re-replication, Hoechst nuclear intensity, 48 h. AID 624296. Potency, µM (series often up to 46.1 µM), usual class: activators; also: nearly all actives have a fitted effect of over 50% in size
Of the large screens only hits and unclear results are named; the others gave an inactive call. Unless noted, calls follow the shape of the dose curve; as a rule, active = well fitted curve in the direction sought with a large enough effect; inconclusive = small, poorly fitted or top-dose-only effect, or another doubt; inactive = no such curve, though single readings can be large; an effect the other way counts as inactive or inconclusive.

Cn1c(=O)[nH]c(=O)c2c1nc(Br)n2CCCc1ccccc1	none (no result: IL-1B inflam inh, TDP1 cell CPT, SW480 rerep, TDP1 cell noCPT, MCF10A rereplic)
O=c1[nH]cnc(O)c1C(c1ccc([N+](=O)[O-])cc1)c1c(O)nc[nH]c1=O	none
CC(C)c1ccc(C(O)c2nc3ccccc3n2C)cc1 (stereo not drawn)	TDP1 cell CPT 21µM, TDP1 cell noCPT 21µM
C[C@@H](C(=O)Nc1ccc2ccccc2c1)[C@@H]1C[C@@]1(C)[C@@H](NC(=O)c1cnccn1)c1ccccc1	TDP1 cell CPT 25.9µM, SW480 rerep inconclusive, TDP1 cell noCPT inconclusive
CN1C(=O)/C(=C/c2cccc(Cl)c2)Sc2ccc(C(=O)N3CCOCC3)cc21	TDP1 cell CPT inconclusive, BCR signal inh inconclusive, SW480 rerep inconclusive, TDP1 cell noCPT inconclusive, MCF10A rereplic 21µM
O=C(CSc1nnnn1-c1ccccc1)N1CCCc2ccccc21	IL-1B inflam inh -55, BCR signal inh inconclusive
CCOc1ccccc1N1CCN(S(=O)(=O)c2ccc(Cl)s2)CC1	TDP1 cell CPT inconclusive, TDP1 cell noCPT inconclusive
O=C(CN1CCN(C(c2ccccc2)c2ccccc2)CC1)NC(=O)NCc1ccco1	TDP1 cell CPT 20.6µM, BCR signal inh inconclusive, SW480 rerep inconclusive, TDP1 cell noCPT inconclusive
COc1cccc(Cn2c(Cn3c(-c4cnccn4)nc4ccccc43)nc3ccccc32)c1	TDP1 cell noCPT inconclusive (no result: BCR signal inh, SW480 rerep, MCF10A rereplic)
O=C(CN1C(=O)c2ccccc2Sc2ccc(C(=O)N3CCOCC3)cc21)Nc1ccc(Cl)cc1F	none (no result: IL-1B inflam inh, SW480 rerep, MCF10A rereplic)
CNC(=O)c1cc(C(=O)c2ccc(F)cc2C(F)(F)F)c[nH]1	TDP1 cell CPT inconclusive, TDP1 cell noCPT inconclusive
O=C(N/N=C/c1ccc(O)cc1O)c1ccc(CN2C(=O)c3cccc4cccc2c34)cc1	TDP1 cell CPT 4.6µM, BCR signal inh inconclusive, SW480 rerep inconclusive, TDP1 cell noCPT 3.7µM, MCF10A rereplic inconclusive
CCOc1ccccc1N(CC(=O)NC1CCCC1)C(=O)CNC(=O)c1cccs1	BCR signal inh inconclusive
Cc1cc(C)cc(NC(=O)Nc2ccc(NC(=O)c3ccccc3O)cc2)c1	TDP1 cell CPT inconclusive, BCR signal inh inconclusive, SW480 rerep 20.6µM, TDP1 cell noCPT 20.6µM, MCF10A rereplic 18.4µM
CCc1noc(C)c1C(=O)OC(C)C(=O)Nc1cc([N+](=O)[O-])ccc1OC (stereo not drawn)	TDP1 cell noCPT inconclusive
CCCCc1nc2cc(C(=O)N(C)C3CCOCC3)ccc2o1	none
N=c1oc2ccc(Br)cc2cc1C(=O)NCc1ccc(F)cc1	TDP1 cell CPT inconclusive, SW480 rerep inconclusive, TDP1 cell noCPT 8.2µM
Cc1nc(S(=O)(=O)N2CCN(c3cccc(Cl)c3)CC2)cn1C	none (no result: IL-1B inflam inh, BCR signal inh, SW480 rerep, MCF10A rereplic)
Cc1c(C)n(C)c2ccc(C(=O)NCCCN3CCCCC3)cc12	TDP1 cell noCPT inconclusive
COc1nc(-c2ccccc2)ccc1-c1noc(C)n1	TDP1 cell noCPT inconclusive, MCF10A rereplic 13µM (no result: BCR signal inh)
CCOc1cc(N2CCOCC2)c(OCC)cc1NC(=O)C(C)Oc1ccccc1 (stereo not drawn)	TDP1 cell CPT inconclusive, BCR signal inh inconclusive, TDP1 cell noCPT 13µM
COc1ccc(-c2nc3c(c(SCC(=O)Nc4cccc(O)c4)n2)Cc2c(CO)cnc(C)c2O3)cc1	TDP1 cell CPT inconclusive, BCR signal inh inconclusive, TDP1 cell noCPT 18µM
CCOc1ccc(/C=C/C(=O)c2cc(Br)ccc(=O)c2O)cc1	IL-1B inflam inh inconclusive, TDP1 cell CPT 4.61µM, BCR signal inh inconclusive, SW480 rerep inconclusive, TDP1 cell noCPT 3.66µM, MCF10A rereplic 9.2µM
CC/C(C)=N\N=C\c1c(O)n(CC)c2cc(C3=NNC(=O)CC3)ccc12	TDP1 cell CPT 10µM, TDP1 cell noCPT 6.5µM
Cc1sc2nc(C(C)C)nc(SCC(=O)N3CCOCC3)c2c1C	TDP1 cell noCPT inconclusive
Cc1nc(N2CCN(c3ccccn3)CC2)c2c(C)c(C(=O)Nc3ccc(F)cc3F)sc2n1	TDP1 cell CPT 16µM, SW480 rerep inconclusive, TDP1 cell noCPT 13µM, MCF10A rereplic inconclusive
COc1ccccc1-c1cc(C(F)(F)F)nc(S(=O)(=O)CCCC(=O)NC(C)C)n1	IL-1B inflam inh -97.5, TDP1 cell CPT 2.31µM, BCR signal inh inconclusive, SW480 rerep 2.91µM, TDP1 cell noCPT 3.26µM, MCF10A rereplic 6.31µM
COc1cccc(CN(C)C(=O)c2cccc(S(=O)(=O)N3CCN(c4ccc(F)cc4)CC3)c2)c1OC	IL-1B inflam inh inconclusive, TDP1 cell CPT 20.6µM, TDP1 cell noCPT 13µM
Cc1ccc(NS(=O)(=O)c2ccc(C)c(NC(=S)NCCN3CCOCC3)c2)c(C)c1	TDP1 cell CPT inconclusive, SW480 rerep inconclusive, MCF10A rereplic inconclusive
Cc1nn(-c2ccc(Cl)cc2)c2[nH]c(CCl)cc(=O)c12	BCR signal inh inconclusive, TDP1 cell noCPT inconclusive, MCF10A rereplic inconclusive
COc1ccccc1NC(=O)CC(=O)c1cccc([N+](=O)[O-])c1	BCR signal inh inconclusive
Cc1cccc2c1-c1sc(C(=O)NCCCN3CCN(c4cccc(Cl)c4)CC3)cc1CO2	TDP1 cell CPT 23.1µM, TDP1 cell noCPT inconclusive (no result: IL-1B inflam inh, BCR signal inh, SW480 rerep, MCF10A rereplic)
COc1ccc(NC(=O)CN(C)C(=O)c2ccc(N3CCOCC3)c([N+](=O)[O-])c2)cc1	none
Cc1ncc(CO)c2c1Oc1nc(-c3ccc(F)cc3)nc(SCc3ccc(F)cc3Cl)c1C2	none (no result: IL-1B inflam inh, BCR signal inh, SW480 rerep, MCF10A rereplic)
O=C(CN1CCN(Cc2ccccc2)CC1)Nc1cccc(S(=O)(=O)N2CCCCCC2)c1	IL-1B inflam inh -68.8, TDP1 cell CPT inconclusive, BCR signal inh inconclusive, SW480 rerep inconclusive, TDP1 cell noCPT inconclusive
COCCNC(=O)C1Cc2c(-c3ccc(NC(C)=O)cc3)ccnc2O1 (stereo not drawn)	TDP1 cell CPT inconclusive, TDP1 cell noCPT inconclusive (no result: BCR signal inh, SW480 rerep, MCF10A rereplic)
CCC1Sc2ccc(S(=O)(=O)CCC(=O)Nc3cccc(Br)c3)cc2NC1=O (stereo not drawn)	BCR signal inh inconclusive, MCF10A rereplic inconclusive
CC1CCN(CCCNC(=O)c2ccc3c(Cl)c4c(nc3c2)CCCC4)CC1	TDP1 cell CPT 13µM, BCR signal inh inconclusive, SW480 rerep inconclusive, TDP1 cell noCPT 3.7µM, MCF10A rereplic inconclusive (no result: IL-1B inflam inh)
C=CCc1c(C)nc(-c2ccccc2)nc1Nc1ccccc1O	TDP1 cell CPT inconclusive, TDP1 cell noCPT inconclusive, MCF10A rereplic 23.1µM
Cc1ccc(S(=O)(=O)N2CCCC2CNC(=O)C(=O)NC2CCCC2)cc1 (stereo not drawn)	TDP1 cell CPT inconclusive, TDP1 cell noCPT inconclusive
